Our source for the outcome values is PubChem BioAssay AID1259324 (C. David Weaver Laboratory, Vanderbilt University, 2017).

The whole screen tested about 34,000 compounds, of which fewer than 10 were called active.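 Rule for the calls: active = primary screen hit, no activity in plain HEK293 cells, and in GIRK2-only cells above 5% efficacy rising with concentration; inactive = the rest, including fluorescent compounds.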 Not all results are given here.

In the experiment the target is G protein-activated inward rectifier potassium channel 2 (Homo sapiens) (UniProt P48051). In words: activators of NPY4-receptor-primed GIRK2 channels, summary, cell-based, HEK293, thallium flux (AID 1259324). The settings on record: HEK293 GIRK2/NPY4 cells, thallium flux fluorescence.
G protein-activated inward rectifier potassium channel 2 (Homo sapiens), sequence (P48051 whole entry, looked up): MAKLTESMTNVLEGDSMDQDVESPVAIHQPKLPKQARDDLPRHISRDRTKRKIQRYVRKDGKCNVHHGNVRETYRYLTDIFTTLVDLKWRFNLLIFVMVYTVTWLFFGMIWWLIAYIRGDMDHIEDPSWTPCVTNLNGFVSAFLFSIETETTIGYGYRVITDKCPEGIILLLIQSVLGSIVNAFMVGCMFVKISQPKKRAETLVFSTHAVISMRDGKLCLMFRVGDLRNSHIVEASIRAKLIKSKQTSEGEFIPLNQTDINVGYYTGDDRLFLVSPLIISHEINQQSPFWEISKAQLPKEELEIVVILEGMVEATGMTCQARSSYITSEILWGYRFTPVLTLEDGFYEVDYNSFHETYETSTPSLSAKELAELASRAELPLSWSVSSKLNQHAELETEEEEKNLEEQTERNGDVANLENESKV
As to `CCCNC(=O)C(=O)Nc1c2c(nn1C(C)(C)C)CSC2`, the compound was classed as inactive.

As to `O=C(Nc1ccc(Cl)cc1)N1CCC2(CC1)NC(=O)N(CCOc1ccccc1)C2=O`, the call was inactive.

For `O=C(CCn1ccc(=O)[nH]c1=O)N1CCN(c2ccc(-c3ccccn3)nn2)CC1`, the result was inactive.

Turning to `Cn1cnc2cc(OC(=O)c3ccc(=O)[nH]n3)ccc21`, the compound was classed as inactive.

With `O=C(Cc1ccc2c(c1)OCO2)Nc1nnc(-c2ccc(Br)s2)o1`, the compound was classed as inactive.

`CC1(C)Cc2cccc(OCCCS(=O)(=O)N3CCCCC3)c2O1`: the compound was called inactive.

`O=C(Cn1cnc(-c2cccs2)cc1=O)NCCOc1ccc(F)cc1`: the compound was classed as inactive.

As to `COC(=O)c1ccc(-c2csc(NC(=O)CS(=O)(=O)Cc3ccccc3)n2)cc1`, the compound was called inactive.

Take `Cc1cccc(C(=O)Nc2cc(-c3ccco3)nn2-c2nc(C)cc(=O)[nH]2)c1`: the compound was called inactive.

Consider `CON(C)C(=O)C1CN(C(=O)c2cccs2)C1`, for which the compound was called inactive.

On to `COc1cn(CC(=O)Nc2ccc3c(c2)OCO3)c(CSc2ncccn2)cc1=O`, for which the compound was classed as inactive.

As for `CCOC(=O)C1CCN(C(=O)c2csc(Nc3ccccc3)n2)CC1`, the result was inactive.

As for `COc1ccc(CC(=O)NCCOc2ccc(F)cc2)cc1OC`, the call was inactive.

`CCOc1ccc2nc(NC(=O)c3ccc(S(=O)(=O)N(C)C)o3)sc2c1`: the call was inactive.

As for `O=c1[nH]c(SCc2nc(-c3cccc(C(F)(F)F)c3)no2)nc2ccsc12`, the compound was called inactive.

As for `COc1cc(N2CCN(S(C)(=O)=O)CC2)nc(OC)n1`, the result was inactive.

As for `CCC(CO)NC(=O)C(=O)Nc1c2c(nn1-c1ccccc1)CS(=O)(=O)C2` (centres undefined), the result was inactive.

For `CN1CCN(C(CNS(=O)(=O)c2ccc(C(C)(C)C)cc2)c2cccn2C)CC1` (centres undefined), the compound was called inactive.

As to `COc1cccc(-n2nnnc2SCC(=O)Nc2ccccc2Cl)c1`, the call was inactive.

On to `COc1ccc(Cc2nnc(Nc3cc(C)ccc3C)[nH]c2=O)cc1`, for which the compound was classed as inactive.

Consider `Cc1cc(=O)n(CC(=O)Nc2ccncc2)cn1`, for which the compound was classed as inactive.

With `CCCCOc1ccc(C(=O)Nc2ccc3c(c2)CCC(=O)N3CCC)cc1`, the call was inactive.

As for `COc1cccc(C(=O)NCC2COC3(CCCCC3)O2)c1OC` (centres undefined), the result was inactive.

Regarding `NC(=O)C1CCN(c2oc(-c3ccco3)nc2S(=O)(=O)c2ccc(Cl)cc2)CC1`, the result was inactive.

`Cc1nnc(NC(=O)CCn2cnc3c(cnn3-c3ccc(F)cc3)c2=O)s1`: the result was inactive.

Turning to `O=C(NCC(=O)N1CCOC(c2ccccc2)C1)C(=O)NCc1ccccc1Cl` (centres undefined), the call was inactive.

Regarding `O=C(NCCc1ccc(F)cc1)c1cc(=O)c(OCc2ccccc2)co1`, the outcome is “inactive; active”.

Consider `NC(=O)C1Cc2ccccc2N1C(=O)Nc1ccc2c(c1)OCO2` (centres undefined), for which the outcome was inactive.

Turning to `CCc1nnc(NC(=O)c2nnn(-c3ccc(Cl)cc3)c2C)s1`, the call was inactive.

Turning to `COc1ccc(NC(=O)C2CCCCC2)cc1N1CCCCC1=O`, the call was inactive.

As to `COCCNC(=O)c1ccc(Oc2c(C)oc3cc(OC)ccc3c2=O)cc1`, the compound was classed as inactive.

On to `CN(C(=O)c1cccc(F)c1)C1(C)CCS(=O)(=O)C1` (centres undefined), for which the compound was called inactive.

Take `Cc1cn2c3c(=O)n(C)c(=O)n(C)c3nc2n1CC(=O)c1ccc(Cl)cc1`: the call was inactive.

Take `Cc1cccc(NC(=O)c2ccc3nn(CC(=O)Nc4ccc(C)c(F)c4)c(=O)n3c2)c1`: the compound was called inactive.

Take `Cc1cccc(CC(=O)NCC2(c3cccs3)CCCC2)c1`: the result was inactive.

With `CS(=O)(=O)N1CCC(CNC(=O)c2ccc(F)c(F)c2)CC1`, the compound was called inactive.

`O=C(NCCCN1CCCC1=O)C(=O)Nc1c2c(nn1-c1cccc(Cl)c1)CSC2`: the compound was classed as inactive.

`COc1ccc(S(=O)(=O)NCC(c2ccc(C)cc2)N2CCN(C)CC2)cc1OC` (centres undefined): the result was inactive.

Take `Cc1nc(-c2cccs2)c(CCC(=O)N(C)C2CCS(=O)(=O)C2)s1` (centres undefined): the outcome was inactive.

As to `CNc1nn(CC(=O)Nc2ccc(C(C)=O)cc2)c(N)c1-c1nc(-c2ccc(C)cc2)no1`, the compound was classed as inactive.

Regarding `Cc1cc(-c2nnc(NC(=O)c3cccc(Oc4ccccc4)c3)o2)n(C)n1`, the outcome was “inactive; active”.

For `COCC(C)(O)CNC(=O)Cc1cccc(C)c1` (centres undefined), the outcome was inactive.

Turning to `CN1CCOc2ccc(NC(=O)C3(c4ccc(F)cc4)CC3)cc2C1=O`, the outcome was inactive.

As for `O=c1oc(-c2ccncc2)nc2c(Cl)cccc12`, the outcome was inactive.

Regarding `O=C(Cn1nc(C2CC2)c2cnn(-c3ccc(F)cc3)c2c1=O)N1CCOCC1`, the compound was classed as inactive.

Regarding `COC(=O)c1ccc(C(=O)NCCCC(=O)Nc2cccc3cccnc23)cc1`, the call was inactive.

In the case of `CN(C)C(=O)C(NC(=O)OC(C)(C)C)c1ccccc1Cl` (centres undefined), the result was inactive.

Regarding `CC(C)S(=O)(=O)c1ccc(CC(=O)NCc2n[nH]c(=O)c3ccccc23)cc1`, the call was inactive.

`O=C(c1ccc(N2CCCC2)nn1)N1CCN(C(=O)c2ccco2)CC1`: the compound was classed as inactive.

As to `O=C(c1ccc2c(c1)OCO2)N(Cc1ccsc1)Cc1ccccn1`, the compound was classed as inactive.

As for `CSc1nnc(CNC(=O)C23CC4CC(CC(C4)C2)C3)n1-c1ccccc1`, the compound was called inactive.

For `Cc1ccc(S(=O)(=O)NCCNc2ccc(Nc3cccc(C)n3)nn2)c(C)c1`, the compound was classed as inactive.

With `O=c1c2cn[nH]c2nc(SCc2nc(-c3ccccc3)no2)n1-c1ccccc1`, the call was inactive.

For the compound `O=C(Cc1cccc2ccccc12)NCCOc1ccc2c(c1)OCO2`, the outcome was inactive.

Turning to `Cc1cc(C)c2sc(N3CCN(C(=O)C4CCCN(S(C)(=O)=O)C4)CC3)nc2c1` (centres undefined), the call was inactive.

For `COc1cccc(C(=O)Nc2ccc(N3CCCC3=O)c(OC)c2)c1`, the compound was classed as inactive.

In the case of `Cc1ccc(NC(=S)NC(=O)c2ccc(F)cc2)nc1`, the call was inactive.

Consider `Cc1cc(C)n(S(=O)(=O)c2cccc(S(C)(=O)=O)c2)n1`, for which the result was inactive.

`COc1ccc(-c2cc3c(=O)n(Cc4nc(-c5ccc(OC)cc5OC)no4)ccn3n2)cc1`: the call was inactive.

As to `CSc1ccccc1C(=O)Nc1nnc(-c2cc(C)nn2C)o1`, the result was inactive.

`Cn1c(=O)c2c(nc3n(CC(=O)O)c(-c4ccccc4)cn23)n(C)c1=O`: the outcome was inactive.

With `COc1nn(C)cc1-c1nnc(SCC(=O)N2CCCc3ccccc32)n1C`, the call was inactive.

Turning to `Cc1cccc(CS(=O)(=O)NCC2(O)CCc3ccccc32)c1` (centres undefined), the compound was classed as inactive.

On to `COC(=O)c1ccc(NC(=O)Cn2c(=O)n(C(C)C)c(=O)c3nscc32)cc1`, for which the compound was called inactive.

Consider `NS(=O)(=O)c1ccc(NC(=O)c2ccc(=O)n(Cc3ccc(F)cc3)c2)cc1`, for which the compound was classed as inactive.

With `CCOC(=O)Cc1csc(NC(=O)c2nc(-c3cnccn3)no2)n1`, the compound was classed as inactive.

`Cc1cccc(Nc2ccc(N3CCN(S(=O)(=O)c4cccs4)CC3)nn2)n1`: the compound was called inactive.

For `COCCNC(=O)CCn1cnc2c(cnn2C(C)(C)C)c1=O`, the compound was called inactive.

In the case of `O=S(=O)(NCC#CCN1CCc2ccccc2C1)c1c(F)cccc1F`, the call was inactive.

For the compound `Cc1ccc(-c2ccc(=O)n(CCCC(=O)Nc3ccc(S(N)(=O)=O)cc3)n2)cc1`, the result was inactive.

For `COc1cc(OC)cc(C(=O)N2CCc3cc(S(=O)(=O)NC4CCCC4)ccc32)c1`, the compound was classed as inactive.

In the case of `Cn1cccc1C(CNS(=O)(=O)c1ccc(F)cc1)N1CCOCC1` (centres undefined), the call was inactive.

As for `Cn1cccc(C(=O)N2CCC(c3nnc(-c4ccco4)s3)CC2)c1=O`, the call was inactive.

As for `O=C(NCC1(c2cccs2)CCOCC1)Nc1cccc(C(F)(F)F)c1`, the call was inactive.

Take `CC(=O)c1ccc(S(=O)(=O)N2CCC(c3nnc(C4CC4)o3)CC2)cc1`: the outcome was inactive.

For the compound `COc1ccc(Cl)cc1N1CC(c2nc(-c3ccccc3C)no2)CC1=O` (centres undefined), the compound was classed as inactive.

On to `CCOc1ccc(-c2cc(=O)n(CC(=O)Nc3ccccc3F)cn2)cc1`, for which the compound was classed as inactive.

Regarding `CCOc1ccc2ccccc2c1C(=O)N1CCN(c2ncnc3c2nnn3C)CC1`, the compound was called inactive.

Consider `CC(C)(C)C(=O)N1CCc2ccc(NS(=O)(=O)c3ccc(Cl)s3)cc21`, for which the call was inactive.

`O=C(c1cccs1)N1CCc2ccc(NS(=O)(=O)Cc3cccc(Cl)c3)cc21`: the compound was called inactive.

For `Cn1c(=O)c2cc(C(=O)NC3CCCCCC3)sc2n(C)c1=O`, the call was inactive.

Take `O=C(C1CC=CCC1)N1CCN(CCn2ccnc2)CC1` (centres undefined): the compound was called inactive.

Take `O=C(Cc1ccc(-c2ccccc2)cc1)NCC1CCN(Cc2ccco2)CC1`: the compound was called inactive.

As to `COc1ccccc1C1(CNC(=O)Cc2ccc(F)cc2)CCOCC1`, the compound was called inactive.

As to `O=C(NCCC1=CCCCC1)C(=O)NCc1nc(-c2ccccc2)no1`, the compound was called inactive.

On to `COc1ccc(C)cc1S(=O)(=O)NCC(c1ccc(F)cc1)N1CCN(C)CC1` (centres undefined), for which the compound was called inactive.

Regarding `CCOc1ccc(NC(=O)NCCCn2nc(-c3ccncc3)ccc2=O)cc1`, the outcome was “inactive; active”.

On to `Cc1cccc(NC(=O)c2cc(-c3ccco3)nc3c2c(C)nn3C2CCS(=O)(=O)C2)c1` (centres undefined), for which the call was inactive.

With `O=C(CCCS(=O)(=O)c1ccccc1)Nc1nc2c(F)cccc2s1`, the compound was classed as inactive.

`CCOC(=O)N1CCN(C(c2ccccc2F)c2sc3nc(CC)nn3c2O)CC1` (centres undefined): the compound was called inactive.

As for `COc1ccc(Cl)cc1C(=O)NCCNc1cc(-n2ccnc2C)ncn1`, the compound was called inactive.

Turning to `COc1coc(C(=O)Nc2ccc(C(N)=O)cc2)cc1=O`, the compound was called inactive.

Regarding `Cc1ccc(-n2ccnc2N2CCN(C(=O)c3cccs3)CC2)cc1`, the compound was called inactive.

For the compound `O=C(NCC(O)c1ccc(C(F)(F)F)cc1)C1(c2cccs2)CCCC1` (centres undefined), the call was inactive.

Take `O=C(C1CCCCC1)N(CCN1CCOCC1)c1nc2c(Cl)cccc2s1`: the result was inactive.

As to `Cc1cc(C(=O)Nc2nc(-c3cccs3)cs2)on1`, the outcome was “inactive; active”.

On to `COc1ccc(CCNC(=O)Nc2cc(N3CCCS3(=O)=O)ccc2C)cc1`, for which the result was inactive.

As to `COc1ccccc1CCNC(=O)Cc1csc(NC(=O)C2CCC(=O)N2)n1` (centres undefined), the compound was classed as inactive.

For the compound `CCC(=O)Nc1ccc(SCC(=O)NCC2CCCO2)nn1` (centres undefined), the call was inactive.

Regarding `O=C(Cc1cc(-c2ccc(F)cc2)on1)N1CCc2ccccc21`, the compound was classed as inactive.

`COc1ccc(NC(=O)N2CCN(c3cc(OC)nc(OC)n3)CC2)cc1`: the outcome was inactive.

Turning to `Cc1c(C(=O)NCc2ccccc2Cl)nnn1-c1ccc(F)cc1`, the call was inactive.

As to `COC(=O)c1c2c(nc3c1c(-c1ccccc1)nn3C1CCS(=O)(=O)C1)CCC2` (centres undefined), the outcome was inactive.

In the case of `COc1ccc(NC(=O)Cn2cc(OC)c(=O)cc2CSc2nccc(C)n2)cc1`, the result was inactive.
